Screening data: PubChem BioAssay, several laboratories
The sample as a whole holds a higher share of hits than the screen did.
Mac1 fbg inh: inhibitors of CD11b/CD18 adhesion to fibrinogen, primary screen, K562 cells, luminescence | AID 1497, 2009 | inhibition, % at 10 µM | 93,000 tested, 0.54% active | ATPlite luminescence; Mn2+ added to activate the integrin | Integrin beta-2 (Homo sapiens) + Integrin alpha-M (Homo sapiens), P05107+P11215;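 active = primary inhibition of 50% or more at 10 µM, then 40% or more on retest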
hDAT+cocaine: changed hDAT dopamine uptake under cocaine IC80, either direction, primary screen, cocaine antagonist project, cell-based, LLC-PK1 hDAT, [14C]-dopamine uptake, MLSMR; Sodium-dependent dopamine transporter (Homo sapiens), Q01959; AID 449768, 2010; 110,000 tested, 1.3% active; LLC-PK1 hDAT cells, [14C]-dopamine uptake with cocaine IC80; actives deviate in either direction; B-score at 10 µM;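 active = Z score or B-score, a plate-position-corrected score, falls beyond the plate's 99.7% confidence bounds, in either direction; inactive = both scores lie inside the 99.7% bounds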
D1 mod: D1 CRE-luciferase signal change, two-sided – cell-based, HEK293 D1, dopamine EC30, D1 allosteric modulator project, primary screen; D(1A) dopamine receptor (Homo sapiens), P21728; dopamine EC30 potentiation; actives deviate in either direction; B-score at 10 µM; 58,000 tested, 5.9% active;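 active = luminescence count or its row- and column-corrected plate score outside the 99.7% band of the plate's sample wells, on either side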
CD11b adhes enh: enhancers of CD11b/CD18 adhesion to fibrinogen, primary screen, K562 cells, luminescence | Integrin beta-2 (Homo sapiens) + Integrin alpha-M (Homo sapiens), P05107+P11215 | ATPlite luminescence | activation, % at 10 µM | 93,000 tested, 0.07% active | AID 1499, 2009;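 active = 10 µM primary screen giving 50% or more activity, confirmed by 40% or more on retest at that dose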
Pyk2 oligo antag: antagonists of Pyk2 self-association, primary screen, Q293 cells, FERM NanoBiT luminescence, HTS | 99,000 tested, 0.83% active | Protein-tyrosine kinase 2-beta (Homo sapiens), Q14289 | z-score (the deposit names both 25 µM and 10 µM) | stronger effect = lower value;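 active = Z-score of -3 or lower, scaled per plate to the spread of control and sample wells; inactive = z-score above -3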;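 also: negative z-score means lost luminescence so less FERM oligomerization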
FAK blocker: FAK kinase inhibitors, primary screen, biochemical | 97,000 tested, 0.84% active | inhibition, %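 (tested at 7 µM)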 | Focal adhesion kinase 1 (Homo sapiens), Q05397 | biochemical FAK kinase activity assay | AID 727, 2007; in the data active = inhibition above about 19%
A number is an active result; n = inactive; x = not tested or not shown.

SMILES	Mac1 fbg inh	hDAT+cocaine	D1 mod	CD11b adhes enh	Pyk2 oligo antag	FAK blocker
CSc1nsc(SCC(=O)Nc2ccccn2)n1	n	n	n	n	n	n
O=C(Nc1ccc(F)cc1)NC1(C(=O)NCc2ccco2)CCCCC1	n	n	n	n	n	n
CC1=NN(c2ccc(C)cc2C)C(=O)C1C(c1cccc(O)c1)C1C(=O)N(c2ccc(C)cc2C)N=C1C (configuration not stated)	n	x	x	n	x	x
O=C(NCCN1CCN(c2ccccc2F)CC1)C1CCCN(S(=O)(=O)c2cnc[nH]2)C1 (configuration not stated)	n	x	-3.2	n	x	n
Clc1ccc(Sc2cc(Cl)c(-c3ccccc3)nn2)cc1	x	n	x	x	-3.4	n
Nc1ccccc1OCCOCCOc1ccccc1N	n	n	n	n	n	n
CCCC[C@@H]1CCCO[C@@](C(=O)NCc2ccccn2)(C(F)(F)F)C1	x	3.08	x	x	x	x
Cc1ccc(C2=NC(C)(C)N=C2SCC(=O)Nc2ccc(Cl)cc2)cc1	n	-7.4	x	n	n	n
O=C(NC1CCCCC1)NC1(C(=O)N2CCN3CCCC3C2)CCCCC1 (configuration not stated)	x	n	-3	x	n	n
Cc1nnc2n(Cc3ccccc3)c(=O)c3c4c(sc3n12)CCCC4	n	x	6.3	n	x	x
Cc1ccc2[nH]c3c(N4CCN(Cc5ccccc5)CC4)ncnc3c2c1	n	n	x	n	n	n
CCOC(=O)c1c(NC(=O)c2nn(CC)cc2Br)c(C#N)nn1-c1ccccc1	n	n	n	n	n	n
CSc1ccc2c(c1)N(CCC1CCCCN1C)c1ccccc1S2 (configuration not stated)	x	n	-6.3	x	x	x
CC(Oc1ccc(Cl)cc1Cl)C(=O)Nc1cccnc1 (configuration not stated)	x	n	x	x	n	n
Cn1c(N)c(C#N)c2c(c1=S)CSC(C)(C)C2	n	-7.8	x	n	n	n
COc1cc(OC)c(OC)cc1/C=N/N(C)c1ccccc1	n	n	x	n	n	n
COc1cccc(-n2c(SCC(N)=O)nc3c([nH]c4ccccc43)c2=O)c1	n	x	x	n	n	x
COc1ccc(S(=O)(=O)NNC(=O)c2csc(-n3nc(C)cc3C(F)(F)F)n2)cc1	n	n	x	n	n	n
Cc1ccc2c(COC(=O)c3cnc(C)cn3)cc(=O)oc2c1	n	x	n	n	x	x
c1ccc(-c2nnc(Cn3c4ccccc4c4nc5ccccc5nc43)o2)cc1	x	x	n	x	n	n
CCc1c(C#N)c(SCCC(=O)Nc2ccc(OC)cc2)nc2c1C(=O)CC(C)(C)C2	n	n	x	n	-3.09	n
CCOc1ccc(C(=O)CCc2nc3ccccc3s2)cc1	x	n	x	x	-3.3	n
CCN=c1scc(-c2ccc3c(c2)NC(=O)CO3)n1N=C1CCCC1	98	5.5	n	n	n	n
C=CCn1c2ccccc2c2nnc(SCCCn3c(=O)[nH]c4ccccc43)nc21	n	3.7	n	n	-3.91	n
Cn1c(N)c(C#N)c2c(c1=S)COC(C)(C)C2	n	x	x	n	n	n
SMILES	Mac1 fbg inh	hDAT+cocaine	D1 mod	CD11b adhes enh	Pyk2 oligo antag	FAK blocker
O=C(Nc1nc2c(s1)CCCC2)c1ccc(Br)s1	n	n	-4.42	n	n	x
NS(=O)(=O)c1ccc(CCNC(=O)NC2(C(F)(F)F)Oc3ccccc3O2)cc1	x	-6.72	n	x	n	n
O=C(Oc1cccnc1)c1cccc(Cl)c1	n	n	n	n	n	n
CCOC(=O)C1=C(c2ccccc2)NC(SCC(=O)Nc2cccc(C)c2)=C(C#N)C1c1ccco1 (configuration not stated)	n	n	n	n	-4	n
Cc1cc(N2CCN(C)CC2)nc2ccc(NC(=O)c3ccc(Br)o3)cc12	n	n	-4.2	n	n	x
CC(C)CCOCC(=O)Nc1cccc(C(=O)O)c1	n	n	n	n	n	x
